Our source for the outcome and AC50 values is PubChem BioAssay (EPA / NIEHS).

SMILES strings stand for the structures. Several values for one entry are separate records, joined by “and”; a condition that tells them apart may be missing. Identical values can stand only once. Results filed as inconclusive are left out. Activity calls are given as the source filed them. Rule for the calls: active = hit-call score of the fitted dose curve at least 0.9, where 1 is the maximum; inconclusive = response in the unintended direction; inactive = score below 0.9.

Assay [1] addresses guinea pig Sigma Receptor, Non-selective Binding, SIGMAR1 (gene 100135589) (UniProt Q60492). Briefly: NVS_OR_gSIGMA_NonSelective: NovaScreen (NVS) Nuclear Receptor Binding Assay for guinea pig Sigma Receptor, Non-selective Binding (AID 2283367). An outline of the steps: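 Membranes from guinea pig brain incubated with radioligand and test chemical for 1 h, then filtered and scintillation-counted. Duplicate primary testing at 25 uM, with concentration-series follow-up for actives.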

For assay [2], the target named is human Norepinephrine Transporter (NET), SLC6A2 (gene 6530) (UniProt P23975). Briefly: NVS_TR_hNET: NovaScreen (NVS) Transporter Assay for human Norepinephrine Transporter (NET) (AID 2283377).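 Note: cell-free membrane protein extracted from CHO cells expressing human NET; displacement of radioligand from human NET seen as loss of scintillation signal.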 An outline of the steps:
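CHO cell extracts expressing the transporter; tritiated or iodinated tracer displaced competitively; filtration plus scintillation readout at 1 h. Single-point duplicates at 25 uM, concentration series for follow-up; activity = signal drop relative to DMSO.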

In assay [3] the test system is rat Norepinephrine Transporter (NET), gene 83511. Nature of the assay: NVS_TR_rNET: NovaScreen (NVS) Transporter Assay for rat Norepinephrine Transporter (NET) (AID 2283373). The method, boiled down: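 Competitive radioligand displacement at the rat NET using forebrain membrane preparations, 1 h incubation, filter-based scintillation readout. Primary testing in duplicate at a single 25 uM concentration; confirmed actives retested across concentrations.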

In assay [4] the target is rat Serotonin Transporter (SERT), Slc6a4 (gene 25553) (UniProt P31652). Nature of the assay: NVS_TR_rSERT: NovaScreen (NVS) Transporter Assay for rat Serotonin Transporter (SERT) (AID 2283375). The method, boiled down:
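Rat forebrain membranes were incubated with test chemical for 1 hour; radioligand binding to SERT was measured by filter-based scintillation counting. Primary screen ran in duplicate at 25 uM, with actives followed up in concentration series; DMSO served as negative control.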

For assay [5], the target named is human Adenosine Transporter (Adot), SLC29A1 (gene 2030) (UniProt Q99808). Briefly: NVS_TR_hAdoT: NovaScreen (NVS) Transporter Assay for human Adenosine Transporter (Adot) (AID 2283368). An outline of the steps: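 Binding displacement on U937 extracted protein, read 1 h post-dose by filtration and scintillation counting. Primary duplicate test at 25 uM, then singleton concentration series with 50 uM top; DMSO baseline.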
human Adenosine Transporter (Adot), SLC29A1 (gene 2030), sequence (Q99808 whole entry, looked up): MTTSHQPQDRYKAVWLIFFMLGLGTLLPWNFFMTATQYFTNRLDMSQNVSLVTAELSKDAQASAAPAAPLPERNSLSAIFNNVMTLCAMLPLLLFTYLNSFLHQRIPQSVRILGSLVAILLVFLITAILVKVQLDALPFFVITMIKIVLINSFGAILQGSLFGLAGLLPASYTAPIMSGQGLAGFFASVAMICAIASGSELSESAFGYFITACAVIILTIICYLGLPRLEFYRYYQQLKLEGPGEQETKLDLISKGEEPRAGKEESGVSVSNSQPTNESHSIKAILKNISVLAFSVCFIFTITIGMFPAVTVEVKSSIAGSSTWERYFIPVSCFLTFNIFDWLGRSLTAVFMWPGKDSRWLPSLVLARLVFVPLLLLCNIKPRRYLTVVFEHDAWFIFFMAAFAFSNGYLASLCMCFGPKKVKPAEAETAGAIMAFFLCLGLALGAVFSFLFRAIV

Assay [6] has as its system guinea pig Dopamine Transporter (DAT), gene 100714898. Briefly: NVS_TR_gDAT: NovaScreen (NVS) Transporter Assay for guinea pig Dopamine Transporter (DAT) (AID 2283369).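 Note: active compounds lower bound radioligand signal relative to DMSO.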 An outline of the steps: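 Guinea pig striatal membranes; radioligand displacement measured by filter-based scintillation counting 2 h after dosing. Initial duplicate screen at 25 uM, then concentration-response up to 50 uM for hits; loss of signal versus DMSO baseline.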

For assay [7], the target named is Peroxisome proliferator-activated receptor gamma (Homo sapiens) (UniProt P37231). Nature of the assay: NVS_NR_hPPARg: NovaScreen (NVS) Nuclear Receptor Binding Assay for human Peroxisome Proliferator-activated Receptor gamma (PPARg) (AID 2283370). The method, boiled down: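 Cell-free binding to extracted PPARg protein, read by fluorescence polarization 2 h after dosing; loss of signal relative to DMSO baseline marks displacement. Primary screen in duplicate at 25 uM, actives retested in concentration series.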
Peroxisome proliferator-activated receptor gamma (Homo sapiens), sequence (P37231 whole entry, looked up): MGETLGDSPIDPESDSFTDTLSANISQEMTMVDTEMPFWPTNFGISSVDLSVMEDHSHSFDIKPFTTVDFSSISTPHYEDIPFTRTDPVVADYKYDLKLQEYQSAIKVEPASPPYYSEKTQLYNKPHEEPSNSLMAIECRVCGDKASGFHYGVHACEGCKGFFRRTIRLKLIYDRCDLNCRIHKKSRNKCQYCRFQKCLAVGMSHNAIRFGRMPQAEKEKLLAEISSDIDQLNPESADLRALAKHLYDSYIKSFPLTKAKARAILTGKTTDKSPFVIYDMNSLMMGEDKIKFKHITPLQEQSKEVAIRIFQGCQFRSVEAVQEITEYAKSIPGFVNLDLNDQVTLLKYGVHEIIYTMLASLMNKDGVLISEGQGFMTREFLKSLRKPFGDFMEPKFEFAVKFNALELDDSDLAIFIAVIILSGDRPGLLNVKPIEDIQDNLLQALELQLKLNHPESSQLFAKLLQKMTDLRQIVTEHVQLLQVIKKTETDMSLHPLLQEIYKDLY

For assay [8], the target named is human Serotonin Transporter (SERT), SLC6A4 (gene 6532) (UniProt P31645). Briefly: NVS_TR_hSERT: NovaScreen (NVS) Transporter Assay for human Serotonin Transporter (SERT) (AID 2283372). The procedure: NVS_TR_hSERT is a biochemical, single-readout assay that uses extracted gene-proteins from Human platelet membranes in a tissue-based cell-free assay. Measurements were taken 1 hour after chemical dosing in a 96-well plate.NVS_TR_hSERT is one of one assay component(s) measured or calculated from the NVS_TR_hSERT assay. It is designed to make measurements of radioligand binding, a form of binding reporter, as detected with scintillation counting signals by Filter-based radiodetection technology.Data from the assay component NVS_TR_hSERT was analyzed into 1 assay endpoint. This assay endpoint, NVS_TR_hSERT, was analyzed in the positive analysis fitting direction relative to DMSO as the negative control and baseline of activity. […] Furthermore, this assay endpoint can be referred to as a primary readout, because the performed assay has only produced 1 assay endpoint. […]
human Serotonin Transporter (SERT), SLC6A4 (gene 6532), sequence (P31645 whole entry, looked up): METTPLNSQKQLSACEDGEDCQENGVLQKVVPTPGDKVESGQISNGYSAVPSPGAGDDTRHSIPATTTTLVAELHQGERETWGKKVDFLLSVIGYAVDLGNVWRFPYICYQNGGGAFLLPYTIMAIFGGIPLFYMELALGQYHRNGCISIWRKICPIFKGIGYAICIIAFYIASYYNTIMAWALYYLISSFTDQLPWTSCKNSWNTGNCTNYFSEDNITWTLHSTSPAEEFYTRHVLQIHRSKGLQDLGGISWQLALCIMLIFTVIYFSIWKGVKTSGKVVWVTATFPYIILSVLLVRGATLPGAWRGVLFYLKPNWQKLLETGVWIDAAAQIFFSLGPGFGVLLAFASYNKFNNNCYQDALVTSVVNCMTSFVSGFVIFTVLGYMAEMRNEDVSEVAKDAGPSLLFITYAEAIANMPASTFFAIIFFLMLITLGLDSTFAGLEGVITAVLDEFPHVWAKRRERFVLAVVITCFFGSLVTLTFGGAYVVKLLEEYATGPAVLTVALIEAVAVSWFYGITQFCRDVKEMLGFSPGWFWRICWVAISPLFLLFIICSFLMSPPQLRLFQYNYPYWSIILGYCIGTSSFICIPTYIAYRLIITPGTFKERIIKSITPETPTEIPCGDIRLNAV
Binding assays used specific radioligands (tritiated, iodinated) with non-radioactive competitive displacement ligands in agonist or antagonist protocols (as indicated) and various reference compounds and inhibitors to titrate specific binding to receptors and transporters. Most enzyme assays (CYPs, kinases, phosphatases, proteases, HDACs) used recombinant protein and specific substrates (fluorescence mostly, some colorimetric and radioactive) and inhibitors, followed by a biochemical separation of substrate and product. […]

Assay [9] addresses human Dopamine Transporter (DAT), SLC6A3 (gene 6531) (UniProt Q01959). Briefly: NVS_TR_hDAT: NovaScreen (NVS) Transporter Assay for human Dopamine Transporter (DAT) (AID 2283374).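 Note: activity means loss of bound radioligand signal relative to DMSO.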 The method, boiled down: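 hDAT membranes + tritiated/iodinated radioligand, competitive displacement; 1 h; filter scintillation readout. Single conc 25 uM (duplicate), then conc-response for actives. DMSO = negative control.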

Assay [10] deals with Norway rat Vesicular Monoamine Transporter (VMAT2), neurotransmitter transporter, Slc18a2 (gene 25549) (UniProt Q01827). Nature of the assay: NVS_TR_rVMAT2: NovaScreen (NVS) Transporter Assay for Norway rat Vesicular Monoamine Transporter (VMAT2), neurotransmitter transporter (AID 2283376).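 Note: actives lower the bound radioligand signal below the DMSO level.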 The procedure: NVS_TR_rVMAT2 is a biochemical, single-readout assay that uses extracted gene-proteins from Rat forebrain in a tissue-based cell-free assay. Measurements were taken 1 hour after chemical dosing in a 96-well plate.NVS_TR_rVMAT2 is one of one assay component(s) measured or calculated from the NVS_TR_rVMAT2 assay. It is designed to make measurements of radioligand binding, a form of binding reporter, as detected with scintillation counting signals by Filter-based radiodetection technology.Data from the assay component NVS_TR_rVMAT2 was analyzed into 1 assay endpoint. This assay endpoint, NVS_TR_rVMAT2, was analyzed in the positive analysis fitting direction relative to DMSO as the negative control and baseline of activity. Using a type of binding reporter, loss-of-signal activity can be used to understand changes in the binding as they relate to the gene Slc18a2. Furthermore, this assay endpoint can be referred to as a primary readout, because the performed assay has only produced 1 assay endpoint. To generalize the intended target to other relatable targets, this assay endpoint is annotated to the transporter intended target family, where the subfamily is vesicular transporter.
Norway rat Vesicular Monoamine Transporter (VMAT2), neurotransmitter transporter, Slc18a2 (gene 25549), sequence (Q01827 whole entry, looked up): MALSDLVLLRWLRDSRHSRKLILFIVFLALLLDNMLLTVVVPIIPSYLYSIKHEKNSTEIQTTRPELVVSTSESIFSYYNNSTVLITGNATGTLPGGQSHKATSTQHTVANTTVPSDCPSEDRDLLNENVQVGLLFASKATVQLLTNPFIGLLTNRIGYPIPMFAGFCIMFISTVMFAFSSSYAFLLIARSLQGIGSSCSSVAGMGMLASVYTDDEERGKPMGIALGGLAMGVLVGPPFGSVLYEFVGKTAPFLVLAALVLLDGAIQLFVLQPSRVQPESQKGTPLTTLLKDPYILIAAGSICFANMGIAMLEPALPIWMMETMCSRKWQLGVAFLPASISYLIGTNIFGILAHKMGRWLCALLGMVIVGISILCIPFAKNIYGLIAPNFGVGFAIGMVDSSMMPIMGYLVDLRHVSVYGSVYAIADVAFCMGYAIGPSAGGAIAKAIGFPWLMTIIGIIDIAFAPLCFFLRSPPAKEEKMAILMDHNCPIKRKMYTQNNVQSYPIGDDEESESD
Binding assays used specific radioligands (tritiated, iodinated) with non-radioactive competitive displacement ligands in agonist or antagonist protocols (as indicated) and various reference compounds and inhibitors to titrate specific binding to receptors and transporters. Most enzyme assays (CYPs, kinases, phosphatases, proteases, HDACs) used recombinant protein and specific substrates (fluorescence mostly, some colorimetric and radioactive) and inhibitors, followed by a biochemical separation of substrate and product. All assays for the biochemical HTS were initially run in duplicate at a single concentration (10 uM for CYP450 assays and 25 uM for all others). […] Each assay was run with positive and negative controls, and concurrent controls on every plate. The follow-up (secondary) screen tested active chemical-pairs in concentration series, as well as a few additional assays not tested in the primary screen, some selected negative inactives, and several cases re-run in the concentration series for confirmatory purposes.

guinea pig Sigma Receptor, Non-selective Binding, SIGMAR1 (gene 100135589), sequence (Q60492 whole entry, looked up): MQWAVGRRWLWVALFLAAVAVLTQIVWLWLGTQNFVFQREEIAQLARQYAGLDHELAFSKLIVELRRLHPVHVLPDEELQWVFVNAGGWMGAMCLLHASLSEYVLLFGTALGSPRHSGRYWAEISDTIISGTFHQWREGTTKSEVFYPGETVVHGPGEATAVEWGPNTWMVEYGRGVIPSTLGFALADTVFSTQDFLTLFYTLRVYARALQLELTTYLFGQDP
human Norepinephrine Transporter (NET), SLC6A2 (gene 6530), sequence (P23975 whole entry, looked up): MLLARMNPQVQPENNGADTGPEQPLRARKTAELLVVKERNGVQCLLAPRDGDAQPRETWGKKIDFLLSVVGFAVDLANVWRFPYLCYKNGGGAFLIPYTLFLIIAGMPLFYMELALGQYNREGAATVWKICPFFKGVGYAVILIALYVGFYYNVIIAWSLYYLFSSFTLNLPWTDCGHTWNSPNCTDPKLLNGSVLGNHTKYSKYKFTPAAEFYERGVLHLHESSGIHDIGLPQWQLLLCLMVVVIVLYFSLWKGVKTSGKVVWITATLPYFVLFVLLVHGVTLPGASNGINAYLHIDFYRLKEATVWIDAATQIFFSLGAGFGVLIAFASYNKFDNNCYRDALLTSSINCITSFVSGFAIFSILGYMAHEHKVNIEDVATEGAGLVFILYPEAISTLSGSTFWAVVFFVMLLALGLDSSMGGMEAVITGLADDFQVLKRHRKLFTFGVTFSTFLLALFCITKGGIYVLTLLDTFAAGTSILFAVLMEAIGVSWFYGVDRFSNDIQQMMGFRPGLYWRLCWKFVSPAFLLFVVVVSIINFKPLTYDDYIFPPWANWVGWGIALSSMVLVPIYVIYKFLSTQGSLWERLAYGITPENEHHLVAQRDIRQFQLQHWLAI
rat Serotonin Transporter (SERT), Slc6a4 (gene 25553), sequence (P31652 whole entry, looked up): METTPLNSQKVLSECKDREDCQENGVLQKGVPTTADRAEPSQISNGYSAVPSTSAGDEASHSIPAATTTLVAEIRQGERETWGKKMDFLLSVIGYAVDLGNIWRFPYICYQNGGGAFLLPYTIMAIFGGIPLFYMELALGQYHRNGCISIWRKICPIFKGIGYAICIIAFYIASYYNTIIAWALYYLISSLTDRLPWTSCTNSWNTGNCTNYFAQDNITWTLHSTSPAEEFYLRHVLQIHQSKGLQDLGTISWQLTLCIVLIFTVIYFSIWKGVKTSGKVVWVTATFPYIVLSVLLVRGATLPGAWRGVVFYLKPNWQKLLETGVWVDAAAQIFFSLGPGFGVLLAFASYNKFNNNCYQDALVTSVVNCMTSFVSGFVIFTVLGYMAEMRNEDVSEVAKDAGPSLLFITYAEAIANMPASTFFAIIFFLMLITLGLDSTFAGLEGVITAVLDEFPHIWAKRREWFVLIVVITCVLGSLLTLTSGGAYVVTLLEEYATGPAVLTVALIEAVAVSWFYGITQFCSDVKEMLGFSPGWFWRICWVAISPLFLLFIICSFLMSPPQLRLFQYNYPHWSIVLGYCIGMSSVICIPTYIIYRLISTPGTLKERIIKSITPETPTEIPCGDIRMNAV
human Dopamine Transporter (DAT), SLC6A3 (gene 6531), sequence (Q01959 whole entry, looked up): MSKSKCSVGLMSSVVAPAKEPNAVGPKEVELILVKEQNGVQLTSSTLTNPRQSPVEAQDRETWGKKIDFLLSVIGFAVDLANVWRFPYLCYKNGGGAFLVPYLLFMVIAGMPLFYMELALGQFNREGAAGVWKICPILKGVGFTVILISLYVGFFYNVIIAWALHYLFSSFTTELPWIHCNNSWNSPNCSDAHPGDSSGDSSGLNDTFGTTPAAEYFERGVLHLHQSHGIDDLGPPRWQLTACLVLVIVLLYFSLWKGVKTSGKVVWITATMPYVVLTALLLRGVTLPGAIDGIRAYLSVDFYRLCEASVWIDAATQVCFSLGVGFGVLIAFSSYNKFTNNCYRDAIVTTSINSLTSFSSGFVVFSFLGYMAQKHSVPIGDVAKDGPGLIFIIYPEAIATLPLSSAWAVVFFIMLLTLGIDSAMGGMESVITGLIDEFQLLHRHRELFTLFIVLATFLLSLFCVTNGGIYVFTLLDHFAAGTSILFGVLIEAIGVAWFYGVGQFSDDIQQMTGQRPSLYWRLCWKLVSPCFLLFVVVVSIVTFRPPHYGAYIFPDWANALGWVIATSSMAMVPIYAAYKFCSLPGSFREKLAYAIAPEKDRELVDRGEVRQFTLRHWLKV

In the case of `Nc1cccc2ccccc12`, in assay [1], the molecule was called inactive. The AC50 in [2] is 14.8 µM (active).

Regarding `CCC(=O)C(CC(C)N(C)C)(c1ccccc1)c1ccccc1` (stereo not drawn), the AC50 in assay [1] was 2.1 µM (active); in [3], 11.3 µM (active); in assay [4], 0.0639 µM (active); in assay [2] it was 5.61 µM (active).

For `C=C(C)C(=O)[O][Sn]([CH2]CCC)([CH2]CCC)[CH2]CCC`, the AC50 in assay [5] was 36.7 µM (active); in assay [6], 19.9 µM (active); in [7], 1.62 µM (active); in assay [8], 8.9 µM (active); in [3], 25 µM (active); in [9] it was 2.82 µM (active). For the same molecule, the AC50 in [4] is 4.15 µM (active); in assay [10] it was 4.76 µM (active); in [2] it was 0.376 µM (active).

As to `C(=NC1CCCCC1)=NC1CCCCC1`, the AC50 in assay [1] is 30.8 µM (active).

In the case of `O=C(NCO)NCO`, the AC50 in assay [7] was 25 µM (active).

On to `COc1cc(-c2ccc(N)c(OC)c2)ccc1N`, for which the AC50 in assay [5] is 14.2 µM (active); in [2], 10.3 µM (active) and 7.7 µM (active). For the same molecule, the molecule was classed as inactive in [7] and in assay [3].

Take `O=C/C=C/c1ccccc1`: the outcome in assay [7] was inactive.

For `NC(=S)Nc1ccccc1`, the AC50 in [1] was 33 µM (active); in assay [2], 15.4 µM (active).

With `C=CC#N`, the molecule was classed as inactive in [7].

For the molecule `COC(=O)c1sccc1S(=O)(=O)NC(=O)Nc1nc(C)nc(OC)n1`, in assay [7], the outcome was inactive.

For the molecule `CC(C)(c1ccc(OCC2CO2)cc1)c1ccc(OCC2CO2)cc1` (stereo not drawn), the call in assay [7] was inactive.

As to `O=[N+]([O-])c1ccc(O)c([N+](=O)[O-])c1`, the molecule was classed as inactive in [7].

On to `Oc1ccc(-c2ccccc2)cc1`, for which the values for the AC50 in [6] and in assay [9] were 11.9 µM (active) and 10.7 µM (active), respectively.

As to `CC(C)C1CCC(Cc2ccc(Cl)cc2)C1(O)Cn1cncn1` (stereo not drawn), in assay [7], the result was inactive.

As for `C[C@]12CCC(=O)C[C@@H]1CC[C@@H]1[C@@H]2CC[C@]2(C)[C@@H](O)CC[C@@H]12`, the AC50 in assay [1] was 5.71 µM (active).

With `C[C@H]1CCCC(=O)CCC/C=C/c2cc(O)cc(O)c2C(=O)O1`, in [7], the AC50 is 2.15 µM (active).
